# This is a sample that favours compounds with a hit; in the whole collection about 3.8% have one here.
# tim23-1 inh = growth inhibitors of tim23-1 mutant yeast | S. cerevisiae tim23-1 growth, BacTiter-Glo luminescence, 24 h | inhibition, % at 20 µM | 330,000 tested, 1.3% active | AID 463212;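 active means growth inhibition of the mutant yeast at or above 50%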;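 further: temperature-sensitive mutant grown at 25 °C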
# NLRP3 yeast inh = blocks the NALP3 inflammasome reconstituted in yeast; Yeast reconstituted NLRP3/ASC/caspase-1, beta-gal luminescence, 24 h; inhibition, % at 10 µM; 330,000 tested, 0.39% active; AID 2825;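 active means inhibition of 50% or more; inactive means inhibition below 50%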
# TIM10 inh = inhibits growth of TIM10 yeast strain. S. cerevisiae TIM10 strain growth, BacTiter-Glo luminescence, 24 h. inhibition, % at 10 µM. 330,000 tested, 1.4% active. AID 463195;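 active means inhibition of 40% or more at the single tested concentration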;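 further: wild-type TIM10 isogenic control strain grown at permissive 25 °C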
# CR mimetic SO = caloric restriction mimetics inhibiting age-related superoxide in yeast; superoxide response (% of plate mean), % at 10 µM; S. cerevisiae aged cells, superoxide DHE fluorescence; hits give low values; AID 2690; 330,000 tested, 0.18% active;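 active means superoxide response under a set limit, about three screen SD below normal, cut at about 65% in these data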;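 further: yeast aged for seven days with compound at 30 °C before DHE staining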
# tim10-1 inh = growth inhibitors of tim10-1 mutant yeast; S. cerevisiae tim10-1 ts strain growth, BacTiter-Glo, 24 h; inhibition, % at 20 µM; 330,000 tested, 2.2% active; AID 463190;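 active means inhibition of at least 40%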;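 further: mutant grown at 25 °C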
# tim23-1 conf = tim23-1 yeast growth inhibition, confirmed; shares compounds with tim23-1 inh; S. cerevisiae tim23-1 growth, BacTiter-Glo luminescence, 24 h; inhibition, % at 20 µM; 4,400 tested, 83% active; AID 463218;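 active means inhibition above about 39% in either of two replicate wells at 20 µM, limit read from the data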;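 further: temperature-sensitive tim23-1 mutant grown at 25 °C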
# Numbers stand for hits; – = inactive; · = no result shown; ! = not confirmed by another sample.
SMILES,tim23-1 inh,NLRP3 yeast inh,TIM10 inh,CR mimetic SO,tim10-1 inh,tim23-1 conf
COc1ccc(C2CC(O)(c3ccccc3)Oc3c(C)ccc(C)c32)cc1 (stereo unspecified),53,–,–,–,–,55
CCOC(=O)Cc1csc(SCC(=O)Nc2cc(C)ccc2OC)n1,–,–,–,–,–,·
CCN1CCN(C(=O)c2cn(CCOC)c(=O)c3c2c2ccccc2n3C)CC1,–,–,–,–,–,·
COc1ccc(-c2nc(CS(=O)CC(=O)NC3CCCc4ccccc43)c(C)o2)cc1OC (stereo unspecified),–,–,–,–,–,·
CCCCC(=O)NC(c1ccccc1)c1ccc2cccnc2c1O (stereo unspecified),66,–,–,–,–,58
Cc1ccc(C(=O)Nc2nc(COc3ccccc3)cs2)s1,51.7,–,–,–,–,–
Cc1ccc(NC2c3ncccc3C(=O)N2Cc2cccs2)cc1 (stereo unspecified),–,–,–,–,–,·
O=c1cc(CO)oc(CN2CCN(CCO)CC2)c1O,95,–,–,–,–,–
N#C/C(=C/c1ccc(F)cc1)S(=O)(=O)c1ccccc1,–,–,–,–,–,·
CCCCC(=O)NC(c1ccc(C(C)C)cc1)c1ccc2cccnc2c1O (stereo unspecified),58,–,–,–,–,59
CC(C)(C)c1ccc(OCC(=O)NCc2ccco2)c(Br)c1,56,–,–,–,–,62
CN(C)CCCN1C(=O)c2cccc3c(Br)ccc(c23)C1=O,62,–,–,–,–,71
O=C(N/N=C/C(Br)=C/c1ccccc1)c1ccccc1[N+](=O)[O-],–,–,–,–,–,·
CC1CCCC(NS(=O)(=O)c2cc(Br)cnc2N)C1C (stereo unspecified),55,–,–,–,–,45
CCN1CCN(c2nc3sc4c(c3c(=O)n2-c2ccc(OC)cc2)CCCCC4)CC1,–,–,–,–,–,·
O=C(CCl)c1ccc(Cc2ncc(C(F)(F)F)cc2Cl)s1,52.0,–,–,–,–,–
Cc1nn(C)c(C)c1S(=O)(=O)N1CCC(CO)(CC2CCCCO2)CC1 (stereo unspecified),–,–,–,–,–,·
O=C(NC(=S)NC(=O)c1ccccc1F)c1ccccc1F,54,–,–,–,–,48
CN1CCN(S(=O)(=O)c2ccc(Cc3ccc(S(=O)(=O)N4CCN(C)CC4)cc3)cc2)CC1,–,–,–,–,–,·
Cc1c(Cl)cccc1NC(=S)NCc1ccc(Cl)cc1,–,–,–,–,–,·
Cc1ccc(OCC(=O)Nc2cnn(CCCC(=O)O)c2)c([N+](=O)[O-])c1,–,–,–,–,–,·
O=C(NCc1ccccc1Cl)c1cc2ccccc2oc1=O,–,–,–,–,–,·
CCOc1ccc(-n2c(SCC(=O)Nc3ccc4c(c3)OCO4)nc3ccccc3c2=O)cc1,–,–,–,–,–,·
Nc1nc(-c2cc(Cl)cc(Cl)c2OC(F)F)cs1,61,–,–,–,–,52
CC1=NN(c2nc3ccccc3[nH]2)C(=O)C1Cc1ccccc1 (stereo unspecified),67,–,–,–,–,56
SMILES,tim23-1 inh,NLRP3 yeast inh,TIM10 inh,CR mimetic SO,tim10-1 inh,tim23-1 conf
Cc1ccc(C(=O)NC(=S)NCc2ccccc2)cc1,52,–,–,–,–,42
Cc1nn(-c2ccccc2)c(N)c1C(c1ccccc1)c1c(C)nn(-c2ccccc2)c1N,–,–,–,–,–,·
O=C(c1ccccc1)N1CCN(c2ccc(N3CCOCC3)nn2)CC1,–,–,–,–,–,·
O=C(NC(=S)NCc1ccco1)c1cccc(Cl)c1,57,–,–,–,–,47
C=CCNc1nc2ccccc2nc1NS(=O)(=O)c1ccc(Br)cc1,50,–,–,–,–,54
COC(=O)c1sccc1NC(=S)NCc1ccc(Cl)cc1,62,–,–,–,–,53
CCC(=O)NC(c1ccccc1OC)c1ccc2cccnc2c1O (stereo unspecified),–,–,–,–,–,·
CCC(C)[C@H](NC(=O)C1(c2ccccc2)CCN(C(=O)OC(C)(C)C)CC1)C(=O)N[C@@H](C(=O)O)c1ccccc1 (stereo partly specified),–,–,–,–,–,·
CCOC(=O)/C(C#N)=C/c1cc2ccccc2nc1N1CCOCC1,–,–,–,–,–,·
Cc1cccc(CC(=O)N2CCOCC2)c1,–,–,–,–,–,·
O=C(Nc1nc2c(F)cccc2s1)c1ccco1,55,–,–,–,–,54
CC(=O)N/N=C/c1cc(C(C)(C)C)cc(/C=N/NC(C)=O)c1O,·,·,·,–,·,·
Cc1cccc(NC(=O)c2nc[nH]c2C(=O)NCCCCNC(=O)c2[nH]cnc2C(=O)Nc2cccc(C)c2)c1,–,–,–,–,–,·
COC(=O)c1[nH]c2cc(OC)ccc2c1NC(=O)CCN1CCCC(C)(C)C1,74,–,–,–,–,–
C#CCOCCOCCOCCNc1nc(N2CCN(C(=O)CCCCCCCCCCNC(=O)[C@H]([C@@H](C)CC)n3cc(CCCCN=C(N)N)nn3)CC2)nc(N2CCN(C(=O)CCCCCCCCCCNC(=O)[C@H](CCCCN)n3cc(C)nn3)CC2)n1,58,–,–,–,–,41
Cc1ccccc1-c1nnc(SCC(=O)c2c(N)n(C3CC3)c(=O)[nH]c2=O)o1,–,–,–,–,–,·
CC(Nc1nc(-c2cccnc2)nc2ccccc12)c1ccc(F)cc1 (stereo unspecified),59,–,–,–,–,60
CC(CCC(C)C(C)(C)C)[C@@H]1CC[C@H]2C3C[C@H](OS(O)(=S)=S)[C@H]4C[C@H](OS(O)(=S)=S)[C@@H](OS(O)(=S)=S)C[C@]4(C)[C@H]3CC[C@]12C (stereo partly specified) (tested in a mixture with another compound),56.0!,–,–,–,–,–
O=C(COc1ccccc1)N/N=C/c1ccc([N+](=O)[O-])o1,54,–,–,–,–,75
Cc1ccc(C(=O)N2CCN(S(=O)(=O)c3cc(Br)ccc3Br)CC2)o1,–,–,–,–,–,·
c1ccc(Cn2nnc3c(N4CCCCCC4)ncnc32)cc1,–,–,–,–,–,·
Cc1nc(Nc2ccc(O)cc2)c2c3c(sc2n1)CCCC3,52,–,–,–,–,45
N/C(=N\OC(=O)c1ccccc1)c1cccnc1,–,–,–,–,–,·
Cc1ccc2c(Cl)c(C)c(N3CCCCC3)nc2n1,67,–,–,–,–,58
Oc1ccccc1C1NN=C(c2ccccc2)S1 (stereo unspecified),58,–,–,–,–,54
O=C(Nc1cccc(Br)c1)C1CCCC1,64,–,–,–,–,62
O=c1ccn(CCCBr)c(=O)[nH]1,–,–,–,–,–,·
O=C(Oc1ccc2ccc(O)cc2c1)c1ccccc1Cl,62.7,–,–,–,–,51.9
Cc1nc2c(sc3nc(N4CCOCC4)c4c(c32)CC(C)(C)OC4)c(-c2ccc(Cl)cc2)c1C(=O)O,–,–,–,–,–,·

# Assay outcomes: PubChem, several laboratories
